{"source": "PubChem BioAssay (EPA / NIEHS)", "note": "Results filed as inconclusive are left out. Active and inactive are the calls of the source. Rule for the calls: active = hit-call score of the fitted dose curve at least 0.9, where 1 is the maximum; inconclusive = response in the unintended direction; inactive = score below 0.9.", "data": [{"molecular_target": "human Vitamin D Receptor (VDR), VDR (gene 7421) (UniProt P11473)", "sequence (P11473 whole entry, looked up)": "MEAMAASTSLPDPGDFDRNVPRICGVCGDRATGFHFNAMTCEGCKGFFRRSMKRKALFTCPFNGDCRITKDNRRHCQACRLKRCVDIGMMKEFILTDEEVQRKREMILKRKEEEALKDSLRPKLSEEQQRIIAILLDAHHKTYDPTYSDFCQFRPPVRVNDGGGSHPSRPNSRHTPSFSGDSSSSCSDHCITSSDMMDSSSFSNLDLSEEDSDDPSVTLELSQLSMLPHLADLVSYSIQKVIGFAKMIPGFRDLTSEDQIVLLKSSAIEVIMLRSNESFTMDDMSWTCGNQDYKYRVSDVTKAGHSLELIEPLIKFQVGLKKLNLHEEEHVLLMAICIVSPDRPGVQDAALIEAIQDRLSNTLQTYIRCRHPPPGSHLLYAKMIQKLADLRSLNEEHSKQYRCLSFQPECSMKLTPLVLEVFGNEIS", "assay": "ATG_VDR_TRANS: Attagene TRANS-FACTORIAL HepG2 Assay for human Vitamin D Receptor (VDR) (AID 2283022)", "experimental": "ATG_TRANS is a cell-based, multiplexed-readout assay that uses HepG2, a human liver cell line, with measurements taken at 24 hours after chemical dosing in a 24-well plate.ATG_VDR_TRANS is one of 30 assay component(s) measured or calculated from the ATG_TRANS assay. It is designed to make measurements of mRNA induction, a form of inducible reporter, as detected with fluorescence intensity signals by Reverse transcription polymerase chain reaction (RT-PCR) and Capillary electrophoresis technology.Data from the assay component ATG_VDR_TRANS was analyzed into 1 assay endpoint. This assay endpoint, ATG_VDR_TRANS, was analyzed in the positive analysis fitting direction relative to DMSO as the negative control and baseline of activity. Using a type of inducible reporter, measures of mRNA for gain-of-signal activity can be used to understand the reporter gene at the transcription factor-level as they relate to the gene VDR. Furthermore, this assay endpoint can be referred to as a primary readout, because this assay has produced multiple assay endpoints where this one serves a reporter gene function. To generalize the intended target to other relatable targets, this assay endpoint is annotated to the nuclear receptor intended target family, where the subfamily is non-steroidal.\nHuman liver HepG2 cells are transiently transfected with multiple reporter transcription units (MRTUs) in 6-well plates using FuGene 6 reagent (Roche; 3 ml FuGene/1 mg DNA). The MRTU constructs are regulated by a cis-regulating element (promoter). […] A major difference between the CIS and TRANS system is that in CIS activities of endogenous TFs are measured, whereas the TRANS assay evaluates changes in activities of exogenous, chimeric NR-Gal4 proteins. […] At the end of 24 hour incubation, total RNA was isolated using TriZol reagent (Invitrogen). The isolated RNA is then reverse-transcribed using oligo(dT) primer and Mo-MLV reverse transcriptase (Invitrogen) with DNAse I (Ambion) treatment for 30 min. The one-tenth of the produced cDNA was amplified by PCR using Taq DNA polymerase (Invitrogen) and two reporter sequence-specific primers. The PCR products were fluorescently labeled by primer extension with 6-arboxyfluorescein (6-FAM) 5'-labeled reporter sequence-specific primer (2 min at 95 C, 20 s at 68 C and 10 min at 72 C) and these products were digested with 5U of HpaI (New England Biolabs) for 2h at 37 C. The fragments were purified using Qiaquick PCR columns (Qiagen), analyzed on an ABI 3130xL genetic analyzer (Applied Biosystems) with peak positions identified by using a set of X-rhodamine (ROX)-labeled MapMarker1000 molecular weight standards (BioVentures). The raw capillary electrophoresis data was processed using Attagraph software (Attagene).", "values": [{"compound": "C=C1CC[C@H]2O[C@]2(C)CC[C@@H]2[C@@H]1CC2(C)C", "outcome": "inactive"}, {"compound": "OC[C@@H](O)[C@H](O)[C@@H](O)[C@@H](O)CO", "outcome": "inactive"}, {"compound": "CN(C)c1ccc(C=O)cc1", "outcome": "inactive"}, {"compound": "CC1(C)CC(=O)CC(C)(C)N1", "outcome": "inactive"}, {"compound": "O=[N+]([O-])c1cc(N(CCO)CCO)ccc1NCCO", "outcome": "inactive"}, {"compound": "O=C1OC2(c3ccc(O)cc3Oc3cc(O)ccc32)c2ccccc21", "outcome": "inactive"}, {"compound": "CCOC(=O)C=Cc1ccccc1", "outcome": "inactive"}, {"compound": "CCn1cc(C(=O)O)c(=O)c2ccc(C)nc21", "outcome": "inactive"}, {"compound": "S=c1[nH][nH]c(=S)s1", "outcome": "inactive"}, {"compound": "CCCCCCCCCC(=O)OCC", "outcome": "inactive"}, {"compound": "C=CCOC(=O)/C=C\\C(=O)OCC=C", "outcome": "inactive"}, {"compound": "C=CCCCCCCCCC(=O)OCC", "outcome": "inactive"}, {"compound": "CCCCCC(=O)O[C@]1(C(C)=O)CC[C@H]2[C@@H]3CCC4=CC(=O)CC[C@]4(C)[C@H]3CC[C@@]21C", "outcome": "inactive"}, {"compound": "NC(=O)c1cnccn1", "outcome": "inactive"}, {"compound": "c1ccc(Cc2ccccc2)cc1", "outcome": "inactive"}, {"compound": "CC(=O)CC(=O)N(C)C", "outcome": "inactive"}, {"compound": "c1coc(CNc2ncnc3nc[nH]c23)c1", "outcome": "inactive"}, {"compound": "C=C(C)C(=O)OCCN(C)C", "outcome": "inactive"}, {"compound": "CCC(CC)CO", "outcome": "inactive"}, {"compound": "C=C(C)C(=O)OCCOCCOC(=O)C(=C)C", "outcome": "inactive"}, {"compound": "CCC(=O)OCC=Cc1ccccc1", "outcome": "inactive"}, {"compound": "CCCC[N+](C)(CCCC)CCCC", "outcome": "inactive"}, {"compound": "CCCCC(CC)COCCO", "note": "(stereo not given)", "outcome": "inactive"}, {"compound": "N#CCCNCCC#N", "outcome": "inactive"}, {"compound": "Cc1cccc(C)c1", "outcome": "inactive"}, {"compound": "CCC(=O)OC/C=C(\\C)CCC=C(C)C", "outcome": "inactive"}, {"compound": "CC/C=C\\C#N", "outcome": "inactive"}, {"compound": "CC(=O)OC/C=C(C)/C=C/C=C(C)/C=C/C1=C(C)CCCC1(C)C", "outcome": "inactive"}, {"compound": "CCC(C)(C)c1cc(O)c(C(C)(C)CC)cc1O", "outcome": "inactive"}, {"compound": "CCCCCCCCOC(C)=O", "outcome": "inactive"}, {"compound": "C=CC(O)CCCCC", "note": "(stereo not given)", "outcome": "inactive"}, {"compound": "CC(C)COC(=O)c1ccccc1O", "outcome": "inactive"}, {"compound": "CN(C)CCC=C1c2ccccc2CCc2ccccc21", "outcome": "inactive"}, {"compound": "CCCO[Si](OCCC)(OCCC)OCCC", "outcome": "inactive"}, {"compound": "Cc1ccncc1", "outcome": "inactive"}, {"compound": "CCCCCCCCCO", "outcome": "inactive"}, {"compound": "CCCCOC(=O)C(C)OC(=O)CCC", "note": "(stereo not given)", "outcome": "inactive"}, {"compound": "O=C1OCc2ccccc21", "outcome": "inactive"}, {"compound": "NNC(=O)OCc1ccccc1", "outcome": "inactive"}, {"compound": "CN1CCc2cccc3c2[C@H]1Cc1ccc(O)c(O)c1-3", "outcome": "inactive"}]}]}
